About 810 (0.43%) of roughly 190,000 compounds were called active. No stated cut-off is given here; in the data, active means inhibition above about 50%; inactive means the rest. The sample as a whole holds a higher share of actives than the screen did.
biological target: Mannose-6-phosphate isomerase (Homo sapiens) (UniProt P34949); experiment: MPI enzyme activity inhibition – biochemical, fluorescence intensity, coupled assay, primary screen (AID 1209); settings: purified PMI enzyme, at 20 µM, active compounds read high;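 further: plate controls were DMSO vehicle for no effect and wells lacking substrate for full effect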
Sequence (P34949 whole entry, looked up): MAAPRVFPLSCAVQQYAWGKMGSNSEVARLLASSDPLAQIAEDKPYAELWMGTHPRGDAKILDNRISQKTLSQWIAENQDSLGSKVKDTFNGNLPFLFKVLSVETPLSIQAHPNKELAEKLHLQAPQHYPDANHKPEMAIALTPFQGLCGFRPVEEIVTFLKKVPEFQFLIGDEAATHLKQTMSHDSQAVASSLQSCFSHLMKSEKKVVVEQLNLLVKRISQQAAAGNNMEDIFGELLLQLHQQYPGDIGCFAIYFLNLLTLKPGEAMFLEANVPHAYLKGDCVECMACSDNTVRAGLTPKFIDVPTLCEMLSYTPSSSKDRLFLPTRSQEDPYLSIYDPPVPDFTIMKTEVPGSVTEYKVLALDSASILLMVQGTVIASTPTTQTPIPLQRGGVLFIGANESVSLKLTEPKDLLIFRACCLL

inhibition, active:
COC(=O)Cc1c(C(=O)OC)nnn1-c1cccc(C(F)(F)F)c1 75.8%
COCC(C)N1C(=O)Cc2c1nc(N)c1c(N)nc(N3CCN(c4ccccc4F)CC3)c(C#N)c21 (centres undefined) 66.7%
O=C(NCC1CCCO1)C1CC1(c1ccccc1)c1ccccc1 (centres undefined) 108%
COC(=O)c1ccccc1N/C=C1\CCc2c(c(C)nn2-c2ccccn2)C1=O 85.2%
O=C(Nc1nc(-c2ccncc2)cs1)C1COc2ccccc2O1 (centres undefined) 61.7%
COc1ccc(/C=N\NC(=O)c2cc(O)c(O)c(O)c2)cc1CN1CCN(c2ccc(F)cc2)CC1 58.1%
CC1=CC(=Nc2c(C)n(C)n(-c3ccccc3)c2=O)C=C(C)C1=O 83.8%
OCCN1CCN(C(c2cccs2)c2ccc3cccnc3c2O)CC1 (centres undefined) 50.8%
O=C1NC(=O)/C(=C\c2ccc(O)cc2O)S1 53.5%
Oc1ccc(CNc2ccccc2)c2cccnc12 50.5%
CCOc1ccc(OCC)c(NC(=O)CN2CCN(CC)CC2)c1 57.9%
CCOc1cc(C2CC(=O)N3CN(C4CCCCC4)CSC3=C2C#N)ccc1O (centres undefined) 54.5%
Brc1c(NC2=NCCN2)ccc2nccnc12 54.4%
NS(=O)(=O)c1ccc(NC(=S)NCc2ccco2)cc1 55.4%
CCN1c2ccccc2N(C)C1(C)c1ccccc1 (centres undefined) 61.2%
COC(=O)c1cc(=O)nc2sc(-c3ccc(F)cc3)nn12 72.4%
O=C(O)CNC(=O)CC1S/C(=N/N=C2\CSC(=O)N2)NC1=O (centres undefined) 59.9%
Cc1ccc2[nH]c3c(c2c1)CCc1cn[nH]c1-3 69.4%
COc1ccc(C2(c3ccc(OC(C)=O)cc3OC(C)=O)CC(c3ccccc3)NC(=S)N2)cc1 (centres undefined) 63.8%
Nc1cc2nc[nH]c2cc1N 68.3%
COC(=O)c1c(-c2ccco2)csc1NC(=O)C1CC=CCC1C(=O)O (centres undefined) 51.4%

inhibition, inactive:
O=C(C1CCCN(S(=O)(=O)c2cnc[nH]2)C1)N(CCc1ccccc1)Cc1ccccc1 (centres undefined) 9.1%
COc1cccc(NC(=O)c2cc(-c3cccnc3)nc3c(Cl)cccc23)c1 1.6%
CCOC(=O)c1cnc2ccccc2c1NCCO -1.9%
Cc1ccc(C(C)(C)C)cc1S(=O)(=O)NC(=O)c1ccccc1 -10.8%
COc1cc(/C=N/Nc2ccc([N+](=O)[O-])cc2S(=O)(=O)N2CCOCC2)cc(OC)c1OC -6.8%
CC(CSc1nnnn1-c1ccccc1)Cn1c(N2CCCC2)nc2c1c(=O)[nH]c(=O)n2C (centres undefined) 1.7%
C=CCn1c(NC(=O)CC)c(C(=O)OCC)sc1=S 17.3%
COc1cccc(C2C(C(=O)Nc3nc4ccccc4s3)=C(C)NC3=C2C(=O)CC(C)(C)C3)c1OC (centres undefined) -10.5%
CCN(C(=O)c1cc2cccc(OC)c2oc1=O)C1CCCCC1 -7.8%
O=C(CCCN1C(=O)/C(=C/c2ccccc2)SC1=S)Nc1cccc(O)c1 13%
Cc1ccnc(N2C3CCC2CC(O)(c2ccccc2)C3)n1 (centres undefined) -0.2%
COC(=O)c1c(-c2ccc(C)cc2)csc1NC(=O)C1CC=CCC1C(=O)O (centres undefined) 7.7%
COc1ccc2ccccc2c1/C=N/NC(=O)c1sc(N)c(C#N)c1C 12.9%
Clc1cccc(Cl)c1NC1=NCCN1 -30.9%
O=C(CSc1nc2ccccc2o1)NCC(=O)c1ccccc1 10.6%
Cc1c(C(=O)OC(C)C(C)C[N+](C)(C)C)oc2ccccc12 (centres undefined) 1.7%
Cc1c(C(=O)N2CCCCC2)sc(N)c1C#N 8.9%
N#Cc1cn(CCOC(=O)c2cccc(C(F)(F)F)c2)c(=O)[nH]c1=O 4.3%
CCOc1ccccc1NC(=O)NCc1cccnc1 0.3%
COC(=O)c1ccccc1NC(=O)c1sc(=S)n(C)c1N -14.8%
Cc1csc(=Nc2c(C)n(C)n(-c3ccccc3)c2=O)n1-c1ccccc1 1.6%
CCN1C(=O)CSc2ccc(C(=O)OC)cc21 -2.3%
Cc1cc(C)cc(-n2c(O)c(C=NC3CCS(=O)(=O)C3)c3ccccc3c2=O)c1 (centres undefined) 14.1%
O=C(O)CSc1nnc(Cn2nnc3ccccc32)n1CCc1ccccc1 -12.5%
COc1ccc(OCCCNCCc2ccccc2)cc1 -2.5%
Cc1cccc(OC(=O)c2cncc(Br)c2)c1 -2.9%
CCCNC(=O)COC(=O)c1ccccc1OCC(=O)Nc1ccc(Br)cc1 -10.2%
CCn1c(N)c(C(N)=O)sc1=S 18.4%
O=C(NCc1ccncc1)c1cncc(Br)c1 2%
O=C(Cc1c[nH]c2ccccc12)N1CCN(c2ccccc2)CC1 -10.2%
CC(=O)Oc1ccc2c(=O)c(-c3ccccc3)coc2c1 -0.1%
CCOc1ncccc1C(=O)Nc1nc(SC)ns1 -7%
O=C(O)c1ccc(/C=C/c2nc3sc4c(c3c(=O)[nH]2)CCC4)cc1 -3.7%
CCCCCNC(=O)c1ccc2c(=O)n(CCOC)c(=O)[nH]c2c1 -5.7%
O=C(c1ccccc1)c1coc2c1C(=O)c1ccccc1C2=O -42.6%
CCOC(=O)C1=C(C)NC(=O)CC1c1cc2c(cc1Br)OCO2 (centres undefined) 1.2%
c1ccc(Cc2nnc3sc(-c4cccs4)nn23)cc1 8.2%
CN(C)c1ccc(NC(=O)Cn2ncn3c(cc4ccccc43)c2=O)cc1 22.7%
COc1ccc2[nH]c(=O)c(CN(Cc3cccs3)C(=S)Nc3ccccc3)cc2c1 22.8%
O=C1CC(Sc2ncn[nH]2)C(=O)N1c1ccccc1 (centres undefined) 42.6%
CCCOc1ccc(CNC(=S)NCc2ccc(OC(C)C)cc2)cc1 6.1%
CC(NC(=O)/C=C/c1ccco1)c1nc2ccccc2n1Cc1c(Cl)cccc1Cl (centres undefined) -4.3%
Cc1ccc(NC(=O)C2CCN(S(=O)(=O)c3c(C)noc3/C=C/c3ccco3)CC2)nc1 9.1%
O=C(CSc1n[nH]c(-c2cccs2)n1)N1CCN(S(=O)(=O)c2ccccc2)CC1 8.5%
CN(C)S(=O)(=O)c1cccc(NC(=O)c2cc(-c3cccs3)nn2-c2ccccc2)c1 2.9%
Cc1c(Nc2nc(-c3ccc(Cl)cc3)cs2)c(=O)n(-c2ccccc2)n1C 20.6%
CC1(C)CC2(CC(c3ccccc3)c3ccc(O)cc3O2)NC(=S)N1 (centres undefined) -4.8%
CN(C(=S)Nc1ccccc1)c1ccccc1 3.2%
Nc1nnc(SCc2ccccc2F)n1-c1ccccc1 3.6%
Cn1c(=O)c2c(ncn2CC(=O)Nc2cccc(S(=O)(=O)Nc3ccccc3F)c2)n(C)c1=O 25.8%
O=C(C1=C(c2ccccc2)C(=O)c2ccccc2C1=O)c1ccccc1 48.7%
Cc1ccc(-c2nnc(CSc3nc4cc5c(cc4cc3C)OCO5)o2)cc1 15.5%
CCCNCC(O)Cn1c2ccccc2n2c(=O)cc(C)c(C#N)c12 (centres undefined) -6%
CNC(=S)N(CCc1c(C)[nH]c2ccc(OC)cc12)Cc1cccnc1 16%
O=C(O)c1ccc(-c2nc(-c3ccccc3)cs2)cc1 -11.3%
Cc1ccc2c(c1)sc[n+]2Cc1ccccc1 -11.9%
Cc1cc(C)nc(N2CCCC(C(=O)Nc3nnc(C)s3)C2)n1 (centres undefined) -13.6%
COCCNC(=S)Nc1ccc([N+](=O)[O-])cc1C 2%
CC1CCCC(C(=O)O)N1C(=O)CCSSCCC(=O)N1C(C)CCCC1C(=O)O (centres undefined) -1.2%
CCOc1cccc2cc(C(C)=O)oc12 -14.2%
Cc1ccc2cc(N)ccc2n1 45.2%
CCOC(=O)c1c(NC(=O)Nc2cccc(Cl)c2)sc(C)c1C -4.2%
CN=c1scc(-c2ccccc2F)n1/N=C(\C)c1cccnc1 -9.3%
O=c1/c(=C\c2cccnc2)sc2nc3ccccc3n12 7%
COC(=O)c1ccc(CSc2nnc(C)s2)cc1 8.5%
CC(C)CCn1c(=O)c(C(=O)N/N=C/c2cccc(F)c2)c(O)c2ccccc21 -3.7%
COc1ccc(N=Nc2cnc(C)nc2-c2ccccc2)cc1 3.6%
COc1cc(/C=C2\SC(=Nc3ccccc3)N(CCc3c[nH]c4ccccc34)C2=O)ccc1OC(C)C(=O)O (centres undefined) 8%
CCOC(=O)C1=C(C)N(C)C(=O)NC1c1c(C)nn(-c2ccc(C)cc2)c1Cl (centres undefined) -6.5%
NC(N)=Nc1nc(C2COc3ccccc3O2)cs1 (centres undefined) -4%
COc1c(Cl)cc(Cl)cc1C(=O)Nc1ccc(NC(C)=O)cc1 7.9%
CCOC(=O)N1CCC(n2c(SCC(=O)NCCC3=CCCCC3)nc3ccccc3c2=O)CC1 8.6%
CCN(CC)C(=O)C(=O)N/N=C/c1ccc(C(=O)O)cc1 15.8%
N#Cc1nc(COc2ccccc2)oc1NCCCn1ccnc1 0.3%
COc1ccc(/C=N/Nc2cc(C)nc(N)n2)cc1 12.1%
O=c1[nH]c2ccccc2c2ccccc12 3.2%
Cc1sc(NC(=O)CCl)c(C(=O)c2ccccc2)c1C 23.2%
Cc1ccc(S(=O)(=O)Nc2ccc(O)c(Sc3ncn[nH]3)c2)cc1 15.2%
